Each structure is given as a SMILES string. This is part of a sample that, as a whole, favours compounds with a hit. Of some 83,000 tested, about 20% had one in any assay.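 Treatment: one concentration, 48 hours, 96-well format. Scoring: percent growth, with anything below 10 considered active.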 Activity calls are given as the source filed them.

One assay concerns A549/ATCC NSCLC. Put plainly: NCI-60 one-dose screen, 48 h (100 = growth as untreated, 0 = no growth, -100 = all killed). The note with it: 10 µM unless noted.
Consider `COc1cc(-c2cc(-c3nc4cc(Cl)c(Cl)cc4[nH]3)[nH]n2)cc(OC)c1OC`, for which the growth is 69.5% (inactive). In the case of `Oc1cc(/C=C/c2nc(N3CCOCC3)c3cc(Cl)c(Cl)cc3n2)cc(O)c1O`, the growth was 106% (inactive). Turning to `Cc1cc(Nc2ccc(F)cc2)nc(N2CCN(c3ccnc4cc(Cl)ccc34)CC2)n1`, the growth is 29.8% (inactive). Same read-out and setting: in the case of `COc1ccc(/C=C/C(=O)NCC(C)O)cc1` (stereo not given) it was 83.2% (inactive). Same read-out and setting: the figure for `COc1ccc(-c2cc(/C=C/C(=O)c3ccc(N)cc3)[nH]n2)cc1` is 18.6% (inactive); for `CSc1ccc(N(C)c2nc(C)nc3c2CCC3)cc1` it is 6.42% (active). On the same count and under the same terms, in the case of `OCCNc1nc(Nc2ccc(Cl)c(Cl)c2)nc2ccccc12` it was 37% (inactive); in that of `COc1cc(-c2cc(-c3nc4ccccc4[nH]3)[nH]n2)cc(OC)c1OC`, 53.6% (inactive); in that of `O=C1CCN2C(=O)Nc3ccccc3C2C1` (stereo not given), 101% (inactive). Regarding `Cc1[c-]onc1C.Cc1[c-]onc1C.[Ag].[Ag].[NH-]S(=O)(=O)c1ccc(N=Nc2cc(N=Nc3ccc(S([NH-])(=O)=O)cc3)c3c(NC(=O)C(Cl)Cl)cccc3c2OC(=O)C(Cl)Cl)cc1`, the growth was 80.5% (inactive).

Regarding `Clc1ccc(Cn2cc(-c3nc4ccc(Br)nc4n3Cc3ccc(Cl)cc3)c3cccnc32)cc1`, the growth was 95.9% (inactive).

Regarding `COC(=O)[C@]12CC[C@@H](C)[C@H](C)[C@@H]1C1=CC[C@@H]3[C@@]4(C)C[C@@H](OC(C)=O)[C@H](O)[C@@](C)(COC(C)=O)[C@@H]4[C@H](O)C[C@@]3(C)[C@]1(C)CC2`, the growth is -86.2% (active).

For a further assay, the system named is 786-0 renal. Described as above. The note with it: 10 µM unless noted.
As to `COc1cc2[nH]c(C(=O)c3cc(OC)c(OC)c(OC)c3)c(N)c2cc1C#CC1CC1`, the growth was 38.7% (inactive).

For the molecule `COc1cc2c(cc1OC)C(=O)/C(=C/c1cc(-c3ccc4c(c3)OCO4)n[nH]1)C2`, the growth was -89.8% (active).

As for `NS(=O)(=O)c1ccc(CCNC(=O)/C=C/c2ccc(Cl)cc2)cc1`, the growth was 102% (inactive). On to `C/C(=N/NC(N)=S)C(=O)O`, for which the growth is 102% (inactive).

Regarding `Cc1ccc(-c2ccc(Nc3ccccc3)nn2)cc1S(N)(=O)=O`, the growth is 103% (inactive).

`CCC(c1ccc(OC)cc1)C(CC)c1ccc(O)c(CN2CCCCC2)c1` (stereo not given): the growth was 59.5% (inactive).

As to `COc1cc(-c2cc(-c3nc4ccc(F)cc4[nH]3)[nH]n2)cc(OC)c1OC`, the growth was 53.7% (inactive). In the case of `COc1cccc(NC(=O)c2sc3nc4c(cc3c2N)C(=O)CCC4)c1`, the growth is 41.1% (inactive). On the same count and under the same terms, the figure for `NC1(N)C=CC2=C(C=C1)C1(N)C3=C(C=CC(N)(N)C=C3)N2C2(N)C3=C(C=CC(N)(N)C=C3)N1C1=C2C=CC(N)(N)C=C1` is 84.3% (inactive); for `COc1ccc(-c2nc3ccccn3c2-c2nc3ccc(Cl)cc3[nH]2)cc1` it is 97.6% (inactive); for `O=c1c(CNc2ccc(S(=O)(=O)Nc3nccs3)cc2)coc2ccccc12` it is 103% (inactive).

With `CN1CCN(c2nc(-c3cccc4ccccc34)nc3sc4c(c23)CCCCCC4)CC1`, the growth is 87.7% (inactive). For `COc1ccc2nc(-c3cc(-c4cc(OC)c(OC)c(OC)c4)n[nH]3)[nH]c2c1`, the growth is 59.5% (inactive). Turning to `COc1cccc(-c2nn(-c3ccccc3)cc2-c2ccnc(NCCNS(=O)(=O)c3ccc(Cl)cc3)c2)c1`, the growth was 40.3% (inactive). On the same count and under the same terms, in the case of `O=S(=O)(NCCNc1cc(-c2cn(-c3ccccc3)nc2-c2cccc(O)c2)ccn1)c1ccc(C(F)(F)F)cc1` it was 35.8% (inactive); in that of `Cc1cc(C)c(NC(=O)c2sc3nc4c(cc3c2N)CCCC4)c(C)c1`, 47.3% (inactive).

In the case of `C/C(=N\Nc1cc(C)c2ccccc2n1)c1ccccn1`, the growth was -63.9% (active). Same read-out and setting: in the case of `C=C1C(=O)O[C@H]2[C@H]1CC/C(Cn1cc(-c3ccc(OC)cc3)nn1)=C\CC[C@@]1(C)O[C@@H]21` it was -83.2% (active); in that of `COC(=O)[C@]12CC[C@@H](C)[C@H](C)[C@@H]1C1=CC[C@@H]3[C@@]4(C)C[C@@H](OC(C)=O)[C@H](OC(C)=O)[C@@](C)(COC(C)=O)[C@@H]4[C@H](O)C[C@@]3(C)[C@]1(C)CC2`, 15% (inactive). In the case of `COc1cccc(-c2nn(-c3ccccc3)cc2-c2ccnc(NCCCNS(=O)(=O)c3ccc(Cl)cc3)c2)c1`, the growth is 37.4% (inactive). The same measure, in the same setting: the figure for `O=c1c(CNc2ccc(S(=O)(=O)Nc3ncccn3)cc2)coc2ccccc12` is 102% (inactive).

For the molecule `COc1ccc(-c2cc(/C=C/C(=O)c3ccc(OC)c(OC)c3)[nH]n2)cc1`, the growth was 13% (inactive).

As for `C#Cc1cc2c(N)c(C(=O)c3cc(OC)c(OC)c(OC)c3)[nH]c2cc1OC`, the growth is 46.8% (inactive).

For the molecule `O=S(=O)(NCCNc1cc(-c2cn(-c3ccccc3)nc2-c2cccc(O)c2)ccn1)c1ccc(F)cc1`, the growth was -9.01% (active). Same read-out and setting: in the case of `c1ccc2[nH]c(-c3cc(-c4ccc5c(c4)OCO5)n[nH]3)nc2c1` it was 55.7% (inactive); in that of `COc1cccc(-c2nn(-c3ccccc3)cc2-c2ccnc(NCCCNS(=O)(=O)c3cccc(F)c3)c2)c1`, 31.6% (inactive).

For the molecule `COc1cc(-c2cc(-c3nc4cc(Cl)c(Cl)cc4[nH]3)[nH]n2)cc(OC)c1OC`, the growth was 87.4% (inactive). Still for that read-out and setting: the figure for `Oc1cc(/C=C/c2nc(N3CCOCC3)c3cc(Cl)c(Cl)cc3n2)cc(O)c1O` is 95.7% (inactive).

Take `Cc1cc(Nc2ccc(F)cc2)nc(N2CCN(c3ccnc4cc(Cl)ccc34)CC2)n1`: the growth is 23.5% (inactive). On the same count and under the same terms, the figure for `COc1ccc(/C=C/C(=O)NCC(C)O)cc1` (stereo not given) is 100% (inactive). On the same count and under the same terms, the figure for `COc1ccc(-c2cc(/C=C/C(=O)c3ccc(N)cc3)[nH]n2)cc1` is 17.8% (inactive).

For the molecule `CSc1ccc(N(C)c2nc(C)nc3c2CCC3)cc1`, the growth is 14.4% (inactive). On the same count and under the same terms, the figure for `OCCNc1nc(Nc2ccc(Cl)c(Cl)c2)nc2ccccc12` is 62% (inactive); for `COc1cc(-c2cc(-c3nc4ccccc4[nH]3)[nH]n2)cc(OC)c1OC` it is 57.6% (inactive); for `O=C1CCN2C(=O)Nc3ccccc3C2C1` (stereo not given) it is 99.3% (inactive). For `Cc1[c-]onc1C.Cc1[c-]onc1C.[Ag].[Ag].[NH-]S(=O)(=O)c1ccc(N=Nc2cc(N=Nc3ccc(S([NH-])(=O)=O)cc3)c3c(NC(=O)C(Cl)Cl)cccc3c2OC(=O)C(Cl)Cl)cc1`, the growth was 104% (inactive). Same read-out and setting: the figure for `Clc1ccc(Cn2cc(-c3nc4ccc(Br)nc4n3Cc3ccc(Cl)cc3)c3cccnc32)cc1` is 90.5% (inactive); for `COC(=O)[C@]12CC[C@@H](C)[C@H](C)[C@@H]1C1=CC[C@@H]3[C@@]4(C)C[C@@H](OC(C)=O)[C@H](O)[C@@](C)(COC(C)=O)[C@@H]4[C@H](O)C[C@@]3(C)[C@]1(C)CC2` it is -81.9% (active).

(Values after PubChem BioAssay (NCI).)
